# Hit rate of the full screen: of about 340,000 compounds, about 6,400 (1.9%) were called active. Roughly 4% stayed inconclusive and do not appear here. The sample holds actives, similar compounds and a random draw of the others, so the mix is not that of the screen. Values without a mark were called inactive. Calls follow the shape of the dose curve; as a rule, active = well fitted falling curve with a large enough effect; inconclusive = small, poorly fitted or top-dose-only effect; inactive = no such curve, though single readings can be large or run the other way.
# Biological target: ATP-dependent Clp protease proteolytic subunit (Bacillus subtilis (strain 168)) (UniProt P80244)
# Experiment: qHTS Assay for Activators of ClpP; also: the source files actives as falling curves though it sought activators and does not explain the sign; nearly all actives have a fitted effect of over 65% in size
# Conditions: purified B. subtilis ClpP, FRET peptide cleavage, 20 min; series mostly up to 57.5 µM; activity change, negative = active: at the top concentration
# Method in brief: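 FRET quenching reversal measured ClpP activation: 10 microg/mL B. subtilis ClpP at pH 8 with the FRET-FV decapeptide, read at 430 nm after 320 nm excitation. The 20-min minus 0-min signal was scaled between DMSO/no-enzyme wells and ADEP (5.8 microM final).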
# Potency is read from the fitted curve at half-maximal effect.
# ATP-dependent Clp protease proteolytic subunit (Bacillus subtilis (strain 168)), sequence (P80244 whole entry, looked up): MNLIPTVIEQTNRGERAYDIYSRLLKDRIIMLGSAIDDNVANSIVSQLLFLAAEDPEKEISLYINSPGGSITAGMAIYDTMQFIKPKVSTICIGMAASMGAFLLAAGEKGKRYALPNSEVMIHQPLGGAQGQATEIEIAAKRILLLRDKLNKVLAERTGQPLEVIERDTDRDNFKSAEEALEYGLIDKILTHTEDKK
SMILES,"activity change, negative = active",Potency
Cn1c(NC(=O)c2ccccc2)nc2ccccc21,0.103%,
Cc1nc2cccnc2nc1C,0.763%,
O=Cc1c(NCCCN2CCCC2=O)c2ccccc2[nH]c1=O,1.69%,
COc1cc(NC(=O)c2cccs2)ccc1NC(=O)c1ccccc1Cl,,14.1 µM (active)
O=C(Nc1ccc([N+](=O)[O-])cc1)c1cnn2c1NC(=C1CC1)C=C2C(F)F,1.47%,
CC(C)Nc1ccc(-n2nc3ccccc3[n+]2[O-])cc1,,28.2 µM (active)
Cc1cc2oc(=O)cc(CN(C)Cc3ccccc3)c2cc1Cl,-7.02%,
COCCN(CCOC)c1nc(N)c2c(N)nc3c(c2c1C#N)CC(=O)N3Cc1ccc(Cl)cc1,,3.16 µM (active)
COc1ccc(Cl)cc1-n1c(CCC(=O)O)ccc1-c1ccc(C)cc1,0.0453%,
O=C(Nc1ccccc1)c1ccccc1OCc1ccccc1,-4.41%,
COc1ccc(NC(=O)C2(C)Cc3c(-c4ccc(C(N)=O)cc4)ccnc3O2)cc1 (centres undefined),-2.25%,
CC(=O)c1ccc[n+](C(C)CCC(C)[n+]2cccc(C(C)=O)c2)c1 (centres undefined),-0.892%,
COc1ccc(/C=N/NC(=O)CNC(=O)c2ccc(S(=O)(=O)N3CCCC3)cc2)c(OC)c1,-0.301%,
CCOc1ccc(CCNC(=O)Cn2nc(CC)n3c(cc4sc(CC)cc43)c2=O)cc1OCC,-1.22%,
COc1cc(N)c(Cl)cc1C(=O)OCC(=O)c1ccc2c(c1)NC(=O)CO2,,14.1 µM (active)
CCOC(=O)C1=CCC2C(=O)N(Cc3ccccc3)C(=O)C12 (centres undefined),1.34%,
Cc1ccc(Nc2nc(N3CCOCC3)nc(N3CCOCC3)n2)cc1Cl,1.71%,
S=C(NCCc1ccccc1)NCc1ccccc1Cl,-1.72%,
CCc1nc2ccc(C(=O)NC3CCN(Cc4ccccc4)CC3)cn2c1N(C)CCN1CCOCC1,-10.1%,
CN(CCOc1ccccc1)C(=O)c1cc(-c2ccco2)nc2ccccc12,4.34%,
C=CCn1c(-c2sc(-c3ccccc3)nc2C)n[nH]c1=S,-0.756%,
Cn1c(=O)c2cc(NC(=O)NCCc3cccs3)ccc2n1Cc1cccc(C(F)(F)F)c1,4.93%,
OCC1OC(n2cnc3c(N4CCCC4)ncnc32)C(O)C1O (centres undefined),0.893%,
CC1(C)OC(=O)C2=C(C[C@@H](C3CCCC3)O[C@@H]2c2ccc(Cl)cc2)O1,0.621%,
O=C(NCCOc1ccccc1)N1[C@H]2CC[C@@H]1C=C(c1ccc(F)cc1OCc1ccccc1)C2,-2.32%,

SMILES,"activity change, negative = active",Potency
OCCNc1ncnc2oc(-c3ccco3)c(-c3ccco3)c12,4.8%,
O=C(COC(=O)c1cc(S(=O)(=O)N2CCOCC2)ccc1Cl)NCCc1ccccc1,0.437%,
CC(=O)Nc1cc(C(=O)NCc2ccc(F)cc2Cl)ccc1Sc1ccc(Cl)cc1,-9.43%,
COc1ccc(/C=C/c2ccccn2)cc1OC,4.51%,
CC1(C)Cc2cccc(OCC(=O)NCc3ccccc3)c2O1,0.208%,
CC(=O)C1=C(O)C(=O)N(c2ccc(S(N)(=O)=O)cc2)C1c1ccccc1F (centres undefined),,25.1 µM (active)
O=[N+]([O-])c1cc(S(=O)(=O)N2CCCC2)ccc1NN=C1CCCC1,1.19%,
OC(c1ccc(Cl)cc1)c1ncc(-c2ccc(Cl)cc2)[nH]1 (centres undefined),-0.996%,
CN(N=O)c1ccc(C=C2c3ccccc3-c3ccccc32)cc1,-1.46%,
COCCn1c(=NC(=O)c2ccccc2[N+](=O)[O-])sc2cc(S(C)(=O)=O)ccc21,2.07%,
COc1ccc(-c2csc(NC(=O)c3ccc(N4C(=O)CCC4=O)cc3)n2)cc1OC,,14.1 µM (active)
CC(=O)c1ccc(S(=O)(=O)N2CCN(c3nc4c(C)c(C)ccc4cc3C#N)CC2)cc1,-17%,
COc1ccc(C2Nc3ccc(NC(=O)COC(C)=O)cc3C(=O)N2Cc2ccccc2)cc1COc1ccc(NC(C)=O)cc1 (centres undefined),61.6%,
COc1cccc(-c2nc3nc(C)cc(C)n3c2NC2CCCCC2)c1,-3.3%,
CCC(=O)Nc1ccc(C)cc1-c1nc2ccccc2n(Cc2ccccc2)c1=O,0.727%,
CCCNc1ncnc2c1c(-c1ccccc1)cn2-c1ccc(OCC)cc1,,25.1 µM (active)
O=C(C1CC(=O)N(c2ccc(Br)cc2)C1)N1CCCC1 (centres undefined),0.55%,
CCOC(=O)c1sc(C)c2c1NC(C)(c1cccc3ccccc13)NC2=O (centres undefined),,28.2 µM (active)
O=C(NCc1cccnc1)c1cc(C2CCCN(C(=O)C3CCCCC3)C2)on1 (centres undefined),-0.544%,
CCCCC(CCCC)c1ccc(C=Nc2ccc(/C=C/c3ccnc4ccccc34)cc2)cc1,-3.34%,
Cc1ccc(-n2c(N)c(C(=O)N3CCOCC3)sc2=S)c(C)c1,0.999%,
COC(=O)C1=CN(c2c(C)cc(C)cc2C)C(N)=C(C#N)C1c1cccc(F)c1 (centres undefined),1.91%,
CCn1c2ccccc2c2cc(NC(=O)C/C(C)=N/NC(=O)c3ccccc3N)ccc21,,14.1 µM (active)
COc1ccc(CCNC(=O)COC(=O)c2cnc(Cl)c(Cl)c2)cc1,-4.01%,
CCOc1ccc2[nH]c(=O)c(C(c3nnnn3CCOC)N3CCOCC3)cc2c1 (centres undefined),,15.8 µM (active)

SMILES,"activity change, negative = active",Potency
Cc1ccc(Cn2c(C)c(C(=O)NCc3ccccc3C(F)(F)F)sc2=O)cc1,-1.3%,
Nc1nc2cc(Cl)ccc2n1N,0.944%,
CC1=CC(C)(C)Nc2ccc(OC(=O)C(Cc3ccccc3)N3C(=O)C4CCCCC4C3=O)cc21 (centres undefined),,31.6 µM (active)
O=C(N/N=C\C1CC=CCC1)c1ccc(Br)o1 (centres undefined),-1.65%,
O=C(COC(=O)c1ccccc1)c1ccc2c(c1)OCCO2,-1.68%,
O=C(Nc1ccn(Cc2ccccc2F)n1)c1ccc(COc2ccc(Cl)cc2Cl)o1,-17.4%,
CCOC(=O)c1ccc(COC(=O)CCc2nc(-c3ccccc3)c(-c3ccccc3)o2)cc1,,28.2 µM (active)
O=C(NCc1cccnc1)c1cn(-c2ccccc2)nc1-c1cccs1,-27.6%,
CCc1ccc(-c2cc(C(=O)NN3CCN(C)CC3)c3ccccc3n2)cc1,,31.6 µM (active)
CC(C)OCCCNC(=O)c1cc(Sc2ccc(F)cc2)nc2ccccc12,3.39%,
O=C(C(=O)N1CCN(c2ccccc2)CC1)c1ccc2c(c1)OCO2,0.571%,
O=C(O)c1ccc(/C=N/NC(=O)c2ccc(Br)cc2)cc1,-2.02%,
Cc1nn(Cc2ccccc2)c(Cl)c1C(=O)OC1CCOC1=O (centres undefined),0.992%,
NC(c1ccccc1)c1csc(NC(=O)Nc2cccc(C(F)(F)F)c2)n1 (centres undefined),-2.47%,
COc1ccccc1-c1sc2ccccc2c1-c1ccc(C(C)=O)cc1,,28.2 µM (active)
COc1ccc(S(=O)(=O)N2CCOCC2)cc1NC(=O)CC1CC2CCC1C2 (centres undefined),-3.72%,
COc1cc2[nH]c(C)c(CCN3CCN(c4ccccc4)CC3)c2cc1OC,-28.6%,
Cc1nn(CC(=O)NCCc2ccccc2)c(=O)c2cc3occc3n12,-3.03%,
C=CCn1c(SCc2ccc(C(=O)NCCO)cc2)nc2ccccc2c1=O,-1.32%,
O=C(Nc1ccc2oc(-c3ccc4ccccc4c3)nc2c1)c1cccs1,,3.55 µM (active)
CC1(C(=O)Nc2cccnc2)Cc2c(-c3ccccc3)ccnc2O1 (centres undefined),-10.8%,
CC1=CC(C)(C)Nc2ccc(OC(=O)CN3C(=O)C4CCCCC4C3=O)cc21 (centres undefined),-0.0791%,
Cc1ccc(N2CC(C(=O)N3CCC4(CC3)CC(=O)c3ccccc3O4)CC2=O)cc1C (centres undefined),,28.2 µM (active)
O=C(Nc1cccc(C(=O)O)c1)/C(=C\c1ccccc1)NC(=O)c1ccc(Br)o1,-1.89%,
NC(=O)c1c(Nc2nc3c(F)cccc3s2)sc2c1CCCC2,-15.4%,

SMILES,"activity change, negative = active",Potency
O=C(COC(=O)c1ncc(Cl)c(Cl)c1Cl)NNC(=O)c1ccccc1,-0.929%,
O=C(O)c1cc(S(=O)(=O)N(Cc2ccccc2)c2cccc(C(F)(F)F)c2)ccc1Cl,0.0784%,
Cc1cccc(C(=O)Nc2ccc(-c3nc4ncccc4o3)cc2C)c1,,35.5 µM (active)
O=C(Nc1ccc2c(c1)OCCO2)C(C1CC1)N1CCC(Cc2ccccc2)CC1 (centres undefined),-0.169%,
O=c1oc2cc(O)ccc2cc1-c1ccc(F)cc1,,14.1 µM (active)
CCOC(=O)c1[nH]c2ccc(OC)cc2c1NC(=O)N1CCOCC1,,25.1 µM (active)
COC(=O)[C@]12CCCCC=C1N(Cc1cccc3ccccc13)C(=O)[C@H](CC(=O)N1CCOCC1)C2,-2.63%,
CCN(Cc1ccccc1)C(=O)c1cn(-c2cccc(OC)c2)c(=O)c2ccccc12,-15%,
CCCc1nc2c3ccccc3ccn2c1Cc1ccccc1C(F)(F)F,4.9%,
Cc1cccc(CNC(=O)c2sc(=O)n(Cc3ccccc3C)c2C)c1,-1.33%,
CC(=O)OC[C@@H]1CN(Cc2ccccc2)C[C@H](n2cnc3c(NCc4ccco4)ncnc32)O1,-0.932%,
CCOC(=O)c1[nH]c2ccc(OC)cc2c1NC(=O)CCN1CCN(Cc2ccccc2)CC1,,31.6 µM (active)
Cc1ccc(-c2cnc(C(O)c3cccc(C)c3C)[nH]2)cc1 (centres undefined),-0.238%,
Cc1cccc(-c2nnc(SC(C)C(=O)Nc3ccccc3)n2C)c1 (centres undefined),-2.03%,
COc1ccc(NC(=O)CN2CCN(S(=O)(=O)c3ccc(F)cc3)CC2)cc1Cl,3.19%,
C=CCNC(=O)c1ccc2nc(-c3ccco3)c(-c3ccco3)nc2c1,-8.38%,
Cc1ccc2nc(-c3ccccc3)c(CC3CCCCC3)n2c1,-17.3%,
CCCCCCC1(C)NC(c2ccc3c(c2)OCO3)=CC(c2ccccc2O)N1 (centres undefined),-6.14%,
Nc1nc2c(ncn2[C@@H]2O[C@H](CNS(=O)(=O)N3CCc4ccccc4C3)[C@@H](O)[C@H]2O)c(=O)[nH]1,-0.922%,
CSc1ccc(CNC(=O)C2(C)CCCN2C)cc1 (centres undefined),-1.05%,
Cc1ccc(NC(=S)NC(=O)/C=C/c2ccc(Cl)cc2)cc1,-2.53%,
CC(=O)c1c(C)[nH]c(C(=O)COc2ccc3c(C)cc(=O)oc3c2)c1C,-6.06%,
O=C(Nc1ccccc1C(F)(F)F)c1nc(S(=O)(=O)Cc2ccccc2F)ncc1Cl,5.4%,
COC(=O)c1ccc2nc(C3CCCCC3)c(Cc3cccc(F)c3)n2c1,,inactive
